This is a sample that favours compounds with a hit; in the whole collection about 11% have one here.
Pf growth 96h: inhibits malaria parasite growth, 96 h; P. falciparum luciferase reporter growth, 96 h; Potency, µM (titrated, usually from 28.7 µM), most hits filed as inhibitors; actives 6.9% (n = 320,000); AID 504834
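P. falciparum expressing integrated firefly luciferase, in erythrocytes at 2% hematocrit, 0.05% parasitemia, incubated with compounds 96 h at 37 C, 5% CO2. Growth inhibition read as loss of luminescence; two-generation exposure targets delayed-death apicoplast inhibitors.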
AMA1 RON2 block: AMA1-RON2 (P. falciparum) interaction inhibition | AlphaScreen AMA1-biotinylated RON2 peptide binding | actives 0.2% (n = 360,000) | Potency, µM (top dose mostly 58.2 µM), usual class: inhibitors; further: nearly all actives have a fitted effect of over 45% in size
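AMA1 (3D7) with his tag at 25 nM final met compounds first, then biotinylated RON2 peptide at 25 nM; detection used donor plus acceptor beads, 10 µg/mL apiece, read by AlphaScreen after 30 min at room temperature.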
HCV inh: blocks hepatitis C virus; Huh7.5.1 HCVcc-Cre infection, luciferase reporter, 44 h; Potency, µM (top dose mostly 41.8 µM), actives largely listed as inhibitors; actives 3.4% (n = 340,000); AID 651820
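Compounds are dispensed onto cells plated 4 h earlier at 1,000 per well, with HCVcc-Cre virus (about 0.5 moi) added next. Following 44 h of culture, luminescent signal is measured for 15 sec after 15 min with substrate at room temperature.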
AmpC inh detg: inhibitors of E. coli AmpC beta-lactamase with detergent. P00811. AmpC hydrolysis of nitrocefin, absorbance 480 nm, 0.01% Triton. Potency, µM (series often up to 114 µM), actives largely listed as inhibitors. actives 0.041% (n = 370,000). AID 485294; further: nearly all actives have a fitted effect of over 25% in size
Target sequence (P00811 whole entry, looked up): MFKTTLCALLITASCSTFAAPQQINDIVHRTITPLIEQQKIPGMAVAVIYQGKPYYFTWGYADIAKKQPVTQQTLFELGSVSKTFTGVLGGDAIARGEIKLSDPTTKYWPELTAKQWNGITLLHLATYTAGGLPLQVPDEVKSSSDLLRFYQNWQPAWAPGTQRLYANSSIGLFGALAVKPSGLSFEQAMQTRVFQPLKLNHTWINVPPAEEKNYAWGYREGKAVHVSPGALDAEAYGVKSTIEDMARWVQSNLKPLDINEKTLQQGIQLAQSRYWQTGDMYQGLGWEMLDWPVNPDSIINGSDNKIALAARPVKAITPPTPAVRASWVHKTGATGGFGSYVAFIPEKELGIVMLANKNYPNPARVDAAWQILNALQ
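20 mM phosphate pH 7.0 + 0.01% (detergent screen) or 0.0001% Triton X-100; 5.3 nM AmpC reagent; cpd preinc 15 min RT; nitrocefin (800 uM stock) to start; A480 q20 s × 4 min; Activity was normalised to no-enzyme and no-compound control wells.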
AmpC inh no detg: inhibitors of E. coli AmpC beta-lactamase without detergent | AmpC nitrocefin hydrolysis, absorbance 480 nm, 0.0001% Triton | AID 485341 | P00811 | actives 0.52% (n = 330,000) | Potency, µM (top dose mostly 57.1 µM), hits mostly inhibitors; further: nearly all actives have a fitted effect of over 20% in size
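20 mM phosphate pH 7.0 + 0.01% (detergent screen) or 0.0001% Triton X-100; 5.3 nM AmpC reagent; cpd preinc 15 min RT; nitrocefin (800 uM stock) to start; A480 q20 s × 4 min; Activity was normalised to no-enzyme and no-compound control wells.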
Pf growth 48h: inhibits P. falciparum growth in the first generation, 48 h; P. falciparum luciferase growth in erythrocytes, 48 h; Potency, µM (titrated, usually from 28.7 µM), hits mostly inhibitors; actives 5.9% (n = 310,000); AID 504832
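Growth was read as firefly luciferase luminescence after a 48 h, 37 C, 5% CO2 exposure of compounds to reporter-bearing P. falciparum cultures (0.1% parasitemia, 2% hematocrit final) in Albumax-supplemented RPMI 1640.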
Of the large screens only hits and unclear results are named; the others gave an inactive call. The call rests on the fitted dose curve; in most records, active means well fitted curve in the direction sought with a large enough effect; inconclusive means small, poorly fitted or top-dose-only effect, or another doubt; inactive means no such curve, though single readings can be large; an effect the other way counts as inactive or inconclusive.

CCn1c2ccccc2c2cc(NC(=O)COC(=O)c3ccc(NC(=O)CC#N)cc3)ccc21	HCV inh inconclusive, AmpC inh no detg 32µM
CC(C)c1ccc(Nc2nc3ccc(C(=O)c4ccccc4)cc3n3cnnc23)cc1	none (no result: Pf growth 96h, AMA1 RON2 block, HCV inh, AmpC inh no detg, Pf growth 48h)
Cc1cc(C)nc(SCC(=O)Nc2ccc(N3CCOCC3)c(Cl)c2)n1	HCV inh 7.9µM (no result: Pf growth 96h)
N[C@@H]1C(O)OC(CO)C(O)C1O (stereo partly drawn)	none (no result: AMA1 RON2 block, HCV inh, AmpC inh detg, AmpC inh no detg)
COc1ccc(CN([C@H](CO)CC(C)C)S(=O)(=O)N(Cc2ccccc2)[C@H](CO)CC(C)C)cc1	HCV inh inconclusive (no result: Pf growth 96h, AmpC inh detg, Pf growth 48h)
Nc1nnc(-c2ccco2)s1	none
COc1cc(O)c(C(CCN2CCCCC2)c2ccc(N(C)C)cc2)c(OC)c1 (stereo not drawn)	Pf growth 96h 0.83µM, Pf growth 48h 1.3µM
Cc1ccc(NC(=O)COC(=O)c2ccc(OC(F)F)cc2)cc1S(=O)(=O)N1CCCCC1	none (no result: Pf growth 96h, AmpC inh detg, AmpC inh no detg, Pf growth 48h)
Cc1ccc(-c2cccc(C(=O)NCCc3ccccc3)n2)c2ccccc12	HCV inh inconclusive
Cc1ccc(CNC(=O)c2cc3c(C)nc4ccccc4c3o2)cc1	HCV inh inconclusive, AmpC inh detg inconclusive, AmpC inh no detg inconclusive
COc1ccc(Oc2ccc(/C=C/C(=O)c3ccc(O)cc3)cc2[N+](=O)[O-])cc1	Pf growth 96h 11.7µM, HCV inh inconclusive, AmpC inh detg inconclusive, Pf growth 48h 11.7µM
Cc1ccc(NC(=O)N2C(=O)C3(OCCO3)c3ccccc32)cc1	Pf growth 96h 6.6µM
O=C(CCN1CCOCC1)NNC(=O)Nc1cccc(C(F)(F)F)c1	Pf growth 96h 10µM
CC(=O)c1cccc(N=c2scc(-c3ccc(S(=O)(=O)N4CCOCC4)cc3)n2CCO)c1	Pf growth 96h 4.7µM, AMA1 RON2 block inconclusive, HCV inh 1µM, Pf growth 48h 5.2µM
COc1ccc(NC(=O)Cc2nnc(SCC(=O)Nc3nccs3)n2C)cc1	Pf growth 96h 3.3µM
CC1CCN(S(=O)(=O)c2cc(C(=O)NCc3ccc(F)cc3)n(C)c2)CC1	none (no result: Pf growth 96h, AMA1 RON2 block, HCV inh, AmpC inh no detg, Pf growth 48h)
COc1ccc(NC(=O)c2oc3ccccc3c2NC(=O)C2CCCCC2)c(OC)c1	none (no result: Pf growth 96h, AMA1 RON2 block, HCV inh, AmpC inh no detg, Pf growth 48h)
CCCCC(CC)COC(=O)/C=C/c1ccc(OC)cc1 (stereo not drawn)	none (no result: AMA1 RON2 block, HCV inh, AmpC inh detg, AmpC inh no detg)
COc1ccc(/C=C/C(=O)c2cc(Br)ccc2OC(=O)c2ccco2)cc1OC	Pf growth 48h 11.7µM
CS(=O)(=O)NCCOc1ccc(S(=O)(=O)NCCOc2ccccc2)cc1	Pf growth 48h 10.4µM
COc1ccc(/C=C/C(=O)O)cc1	HCV inh 0.79µM (no result: AmpC inh detg)
C=CCN([C@@H](CC(C)C)C(=O)OC)S(=O)(=O)N(CC=C)[C@@H](CC(C)C)C(=O)OC	Pf growth 96h inconclusive, Pf growth 48h 4.7µM
CC(CC(=O)Nc1nccs1)c1ccccc1 (stereo not drawn)	Pf growth 96h inconclusive, Pf growth 48h inconclusive
CCOC(=O)N1CCN(Cc2nc3cc(NC(=O)c4cccs4)ccc3n2C)CC1	HCV inh inconclusive, Pf growth 48h inconclusive
N=c1c(C(=O)NCCc2ccccc2)cc2c(=O)n3ccccc3nc2n1Cc1ccco1	HCV inh inconclusive, AmpC inh detg inconclusive, Pf growth 48h 2.33µM
COc1cc(OC)c(C(=O)/C=C/c2ccccc2)c(O)c1O	Pf growth 96h 11.7µM, Pf growth 48h inconclusive
Cc1nc2ccccc2c(=O)n1-c1ccccc1C(F)(F)F	Pf growth 96h inconclusive, Pf growth 48h inconclusive
Nc1nc(N2CCN(C(=O)c3ccco3)CC2)nc2ccc(Br)cc12	HCV inh 11µM

Bioassay records (PubChem BioAssay)
